{"source": "PubChem BioAssay AID743060", "about": "(The Scripps Research Institute Molecular Screening Center, 2013)"}
{"assay": "inhibitors of T. brucei MetRS aminoacylation, late-stage follow-up, biochemical, radioactivity, round 1 (AID 743060)", "conditions": "purified enzyme, radiolabel aminoacylation, scintillation, 2 h; at 10 µM; stronger effect = higher value", "units": {"inhibition": "%"}}
{"molecule": "O=C(NCc1nc2ccccc2[nH]1)C1=C[C@H](C2CC2)C[C@H](OCc2ccc(CO)cc2)O1", "inhibition": 56.9}
{"molecule": "CCC(=O)c1cn(CC(=O)Nc2cccc(C(F)(F)F)c2)c2ccccc12", "inhibition": 4.46}
{"molecule": "CN(Cc1cc(Cl)cc(Cl)c1)[C@H]1C[C@H]2c3[nH]c4ccccc4c3CCN2C(=O)[C@H]1CO", "inhibition": 101}
{"molecule": "Cc1cccc2[nH]c(CCN(C)C(=O)c3cccc(C4CCNC4)c3)nc12", "note": "(stereo not given)", "inhibition": -14.3}
{"molecule": "COc1ccccc1NC(=O)Cn1cc(C(=O)C(=O)N2CCOCC2)c2ccccc21", "inhibition": -13.7}
{"molecule": "O=C(Cn1cc(C(=O)c2ccco2)c2ccccc21)Nc1cccc(C(F)(F)F)c1", "inhibition": 89}
{"molecule": "CC(=O)N(CCc1ccccc1)C1CC(=O)N(c2ccc(Br)cc2)C1=O", "note": "(stereo not given)", "inhibition": -21.2}
{"molecule": "CC(=O)c1c[nH]c(C(=O)NCc2cccc(C(F)(F)F)c2)c1", "inhibition": 92.7}
{"molecule": "CCCCCCCCCC1NC(C(=O)O)Cc2c1[nH]c1ccccc21", "note": "(stereo not given)", "inhibition": 93.2}
{"molecule": "O=C(Cn1cc(C(=O)C(=O)N2CCCC2)c2ccccc21)Nc1ccccc1", "inhibition": 9.2}
{"molecule": "Clc1ccc(OCCSCc2nc3ccccc3[nH]2)cc1", "inhibition": 44.8}
{"molecule": "Cc1ccc(C(=O)NCCc2nc3ccccc3[nH]2)cc1[N+](=O)[O-]", "inhibition": 86.4}
{"molecule": "CC(CC(=O)Nc1cccc(Br)c1)=NNC(=O)c1ccc(O)cc1O", "inhibition": 90.5}
{"molecule": "Clc1ccc(-c2nnc(SCc3nc4ccccc4[nH]3)o2)c(Cl)c1", "inhibition": 97}
{"molecule": "CC1Cc2ccccc2N1C(=O)Cn1cc(C(=O)C(=O)N2CCOCC2)c2ccccc21", "note": "(stereo not given)", "inhibition": -14.7}
{"molecule": "CCN(CC)C(=O)C(=O)c1cn(CC(=O)N2CCCc3ccccc32)c2ccccc12", "inhibition": -17.2}
{"molecule": "O=C(C[C@H]1C(=O)N(Cc2ccccc2)C[C@@H]1c1ccc(Br)cc1)Nc1ccc(Br)cc1", "inhibition": 94.4}
{"molecule": "COc1ccccc1NC(=O)CSc1nnc2c(n1)[nH]c1ccc(C)cc12", "inhibition": 14.5}
{"molecule": "O=C1CC(N(CCc2ccccc2)C(=S)Nc2ccccc2)C(=O)N1c1ccc(Br)cc1", "note": "(stereo not given)", "inhibition": 97.3}
{"molecule": "O=C(NCc1nc2ccccc2[nH]1)C1=C[C@H](c2ccc(Br)cc2)C[C@H](OCc2ccc(CO)cc2)O1", "inhibition": 94.6}
{"molecule": "Cc1cccc2[nH]c(C3CCCN(C(=O)c4cccc5cccnc45)C3)nc12", "note": "(stereo not given)", "inhibition": -4.34}
{"molecule": "O=C(Cn1cc(C(=O)C2CC2)c2ccccc21)Nc1cccc(C(F)(F)F)c1", "inhibition": 31.3}
{"molecule": "Cc1ccc(CNC(=O)CSc2nnc3c(n2)[nH]c2ccc(C)cc23)cc1", "inhibition": 71.3}
{"molecule": "O=C(Cn1cnc2ccccc21)Nc1cccc([N+](=O)[O-])c1", "inhibition": 91.9}
{"molecule": "Cc1[nH]c2ccc(Br)cc2c(=O)c1CN1CCCCCC1", "inhibition": 86.6}
{"molecule": "CC(C)(C)[C@H]1C=C(C(=O)NCc2nc3ccccc3[nH]2)O[C@@H](OCc2ccc(CO)cc2)C1", "inhibition": 83.8}
{"molecule": "O=C(NCCc1nc2ccccc2[nH]1)c1ccc(Cl)cc1", "inhibition": 74.2}
{"molecule": "COc1ccc(CNC(=O)CSc2nnc3c(n2)[nH]c2ccc(F)cc23)cc1", "inhibition": 89.6}
{"molecule": "O=C(NCc1nc2ccccc2[nH]1)C1=C[C@H](c2ccc(Br)cc2)C[C@H](OCCCCO)O1", "inhibition": 94.3}
{"molecule": "Cc1cc2cc(C(=O)N3CCCC(c4nc5ccccc5[nH]4)C3)ccc2o1", "note": "(stereo not given)", "inhibition": 78.2}
{"molecule": "O=C(CSC1CC(=O)N(c2cccc(Cl)c2)C1=O)Nc1ccc(Br)cc1", "note": "(stereo not given)", "inhibition": 79.9}
{"molecule": "O=C(CC=NOCc1ccc([N+](=O)[O-])cc1)Nc1ccc(Br)cc1", "inhibition": 84.7}
{"molecule": "COc1ccccc1NS(=O)(=O)c1cccc(NC(=O)Nc2ccccc2)c1", "inhibition": 95.1}
{"molecule": "CNC(=S)N(CCc1ccccc1)C1CC(=O)N(c2ccc(Br)cc2)C1=O", "note": "(stereo not given)", "inhibition": 99.7}
{"molecule": "Cc1ccc(C(=O)NCCc2nc3ccccc3[nH]2)cc1C", "inhibition": -3.55}
